These results are taken from PubChem BioAssay.

Where “and” joins values, the source holds several entries; their conditions need not be identical. Equal entries are not always repeated. Calls of active or inactive are those of the source. Unless noted, no rule for the calls is given here.

Assay [1] is described as follows: liver-stage malaria parasite growth inhibition, primary screen, cell-based, HepG2, luciferase luminescence, HepG2 viability (AID 624349; in the data active = parasite load remaining mostly below about 12%, no sharp cut-off; inactive = mostly above about 10%;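 also: 100% = mean of DMSO negative control wells on the same plate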). The following applies: P. berghei liver stage in HepG2, luciferase luminescence, concentration not given here; parasite load remaining: stronger effect = lower value; viability: measured here: HepG2 viability without parasites.
Assay [2] relates to Hepatitis C virus NS3 helicase. Kind of assay: HCV NS3 helicase inhibitors, primary screen, biochemical, fluorescence polarization, LOPAC1280 library (AID 687035; in the data active = inhibition above about 37%). The following applies: Purified HCV NS3 helicase, Cy5-dT15 ssDNA binding fluorescence polarization; stronger effect = higher value; concentration not given here.
A short description of assay [3]: Cy5 fluorescence quenching or enhancement artefacts, artefact control for HCV NS3 helicase inhibitor project, biochemical, LOPAC1280 (AID 687037). The following applies: Cy5-DNA-NS3h complex fluorescence interference counterscreen.
Assay [4] in a line: Cy5 fluorescence interference with SSB-bound oligo, artefact control for HCV NS3 helicase inhibitor project, biochemical, NIH Clinical Collection, E. coli SSB (AID 743268).
The subject of assay [5] is Hepatitis C virus NS3 helicase. Kind of assay: HCV NS3 helicase inhibitors, primary screen, biochemical, fluorescence polarization, NIH Clinical Collection (AID 743270). The following applies: NS3 helicase binding to Cy5-dT15 DNA, stronger effect = higher value, concentration not given here.
The target in assay [6] is Single-stranded DNA-binding protein (Escherichia coli (strain K12)) (UniProt P0AGE0). As to the kind of experiment: E. coli SSB displacement from DNA, counter-screen for HCV NS3 helicase inhibitor project, biochemical, fluorescence polarization, NIH Clinical Collection (AID 743271; in the data active = inhibition above about 28%). The following applies: stronger effect = higher value, concentration not given here.
The nature of assay [7]: fluorescence interference in NS3h assay format, artefact control for HCV NS3 helicase inhibitor project, biochemical, NIH Clinical Collection (AID 743272).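 Also: HCV NS3 helicase with a Cy5 labelled single stranded DNA probe.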 The following applies: fluorescence interference counterscreen, stronger effect = lower value.
Assay [8] relates to Neuropilin-2 / VEGF-C interaction (human). As to the kind of experiment: inhibitors of NRP2–VEGF-C binding, biochemical, microplate binding format, z-score (AID 743281). The following applies: microplate NRP2/VEGF-C binding assay; stronger effect = lower value.
Assay [9] is described as follows: stimulators of nuclear beta-catenin in C2C12, primary screen, imaging, WNT3A-conditioned medium, mouse C2C12, NPC library (AID 1117326; in the data active = nuclear beta-catenin stimulation mostly above about 4.2%, no sharp cut-off; inactive = mostly below about 10%). The following applies: stronger effect = higher value.
Assay [10] is described as follows: stimulators of insulin release from INS-1E, primary screen, cell-based, 5 mM glucose, NPC library (AID 1117329;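 active = compound raises insulin release from rat beta cells at 5 mM glucose, no numeric limit stated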). The following applies: rat INS-1E insulin secretion, at 10 µM, stronger effect = higher value.
A short description of assay [11]: growth inhibition of GSK3B-pretreated HCT116 cells – cell-based, CellTiter-Glo, 0.2 to 20 µM (AID 1117336;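 active = compounds lowering colon cancer cell viability after pretreatment blocking the GSK3B kinase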). The following applies: HCT116 viability after GSK3B inhibitor, at 20 µM, stronger effect = higher value.
Assay [12] can be described thus: inhibition of endothelial tube formation, primary screen, imaging, VEGF stimulated, CD31 staining, tube area, NPC library (AID 1117340;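 active = compound that reduces growth-factor-driven endothelial tube area in a mixed cell culture, no cutoff stated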). The following applies: VEGF-stimulated ADSC/ECFC co-culture, at 10 µM, stronger effect = higher value.
Assay [13] can be described thus: glucagon-like peptide 1 release enhancers, primary assay, NCI-H716 cell line, NPC library (AID 1117341;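 active = compound raises GLP1 secretion from the human gut endocrine cells, with no numeric limit stated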). The following applies: NCI-H716 cells, at 10 µM, stronger effect = higher value.
Assay [14] can be described thus: HCT116 colon cancer cell growth inhibition, primary screen, CellTiter-Glo luminescence, NPC library (AID 1117342;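 active = compounds that lower survival of HCT116 colon cancer cells in the luminescence readout, no numeric limit stated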). The following applies: at 20 µM (top of the series).
The nature of assay [15]: CellTiter-Glo luminescent readout of SW480 viability loss, NPC library primary (AID 1117343;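 active = compounds that lower viability of the colon cancer cells in the luminescence readout, with no numeric limit stated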). The following applies: CellTiter-Glo luminescence; at 20 µM (top of the series).
A short description of assay [16]: decreased DLD-1 cellular survival, CellTiter-Glo luminescent readout, NPC compound collection, primary HTS (AID 1117346;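 active = compounds that lower survival of DLD-1 colon cancer cells in the luminescence readout, no cutoff given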). The following applies: DLD-1 viability, CellTiter-Glo luminescence; at 20 µM (top of the series).

As to `COc1ccccc1N1CCN(CC(O)COc2cccc3ccccc23)CC1` (centres undefined), the parasite load remaining in assay [1] was 54.9% (inactive) and 58.6% (inactive) and 42.9% (inactive). The viability in assay [1] is 66.8% and 61.4% and 114%. Further, the inhibition was -2% (inactive) in [2], 5.15% (inactive) in assay [5] and 5.29% (inactive) in [6]. Also, in assay [3], the fluorescence ratio (interference) was 1 (inactive). Further, the values for the fluorescence ratio in [4] and in [7] were 0.97 (inactive) and 0.89 (inactive), respectively. Besides, the z-score in assay [8] was 1.13 (inactive). Moreover, the nuclear beta-catenin stimulation in assay [9] (at 10 µM) is 1.5% (inactive); in assay [9] (stimulation, at 2 µM), 1.7%. Moreover, the insulin secretion stimulation in assay [10] was 0.4% (inactive). In addition, the viability decrease in assay [11] is 0.8% (inactive). The tube area decrease in [12] is 35.4% (inactive). The GLP1 secretion stimulation in assay [13] is 10% (inactive). For the same molecule, the inhibition of viability in [14] was 64.7% (active). Further, the viability decrease (inhibition) is 92.1% (active) in assay [15] and 59.3% (active) in assay [16].

Regarding `C#C[C@]1(O)CC[C@H]2[C@@H]3CCc4cc(O)ccc4[C@H]3CC[C@@]21C`, the parasite load remaining in assay [1] was 111% (inactive). Moreover, the viability in assay [1] is 66.2%. Moreover, the results for the fluorescence ratio in [4] and in [7] were 0.98 (inactive) and 0.92 (inactive), respectively. The inhibition in assay [5] was 1.98% (inactive); in assay [6], -0.87% (inactive). The nuclear beta-catenin stimulation in [9] (at 10 µM) is 1.5% (inactive); in [9] (stimulation, at 2 µM) it was 0.8%. Also, the insulin secretion stimulation in assay [10] was 10.3% (inactive). Also, the viability decrease in [11] is 45.9% (inactive). In [12], the tube area decrease is 85.8% (active). The GLP1 secretion stimulation in assay [13] is -3.4% (inactive). In assay [14], the inhibition of viability is 70.3% (active). Moreover, the viability decrease (inhibition) in [15] was 65.6% (active); in [16] it was 62.5% (active).

Take `NC1CCN(c2cccc(Cl)n2)CC1`: the parasite load remaining in [1] is 103% (inactive). For the same molecule, the viability in assay [1] worked out at 71.3%. The inhibition in assay [2] is -6% (inactive); in assay [5], -1.19% (inactive); in [6] it was 133% (active). The fluorescence ratio (interference) in assay [3] is 1 (inactive). For the same molecule, the figures for the fluorescence ratio in assay [4] and in [7] were 2.95 (active) and 0.9 (inactive), respectively. In addition, the z-score in assay [8] was -0.326 (inactive). The nuclear beta-catenin stimulation in [9] (at 10 µM) was -1.8% (inactive); in [9] (stimulation, at 2 µM) it was 1.1%. Further, in [10], the insulin secretion stimulation is -0.7% (inactive). Besides, the viability decrease in assay [11] is -6.2% (inactive). The tube area decrease in [12] was 3.8% (inactive). For the same molecule, in assay [13], the GLP1 secretion stimulation was 3.8% (inactive). In addition, in assay [14], the inhibition of viability is 14.7% (inactive). Besides, the viability decrease (inhibition) in assay [15] is 28.7% (inactive); in assay [16], -9.7% (inactive).

For `Cc1[nH]c(=O)c(C#N)cc1-c1ccncc1`, the parasite load remaining in [1] was 79.2% (inactive) and 78.4% (inactive) and 15.3% (inactive). Besides, the viability in assay [1] is 69% and 68.9% and 65.5%. Besides, the inhibition was -3% (inactive) in assay [2], -4.36% (inactive) in assay [5] and -3.18% (inactive) in assay [6]. For the same molecule, the fluorescence ratio (interference) in [3] was 1 (inactive). For the same molecule, the fluorescence ratio was 1.05 (inactive) in [4] and 1.02 (inactive) in assay [7]. The z-score in assay [8] was 0.188 (inactive). Further, the nuclear beta-catenin stimulation is 0.1% (inactive) in [9] (at 10 µM) and 0.4% in assay [9] (stimulation, at 2 µM). The insulin secretion stimulation in [10] is 0.8% (inactive). Further, the viability decrease in assay [11] is -19.7% (inactive). Moreover, in assay [12], the tube area decrease is 4% (inactive). For the same molecule, the GLP1 secretion stimulation in assay [13] is 0% (inactive). For the same molecule, in [14], the inhibition of viability is 16.6% (inactive). In addition, the viability decrease (inhibition) in [15] is -4.9% (inactive); in [16] it was -6.1% (inactive).

In the case of `CC(=O)O[C@H]1C[C@@H]2CC[C@@H]3[C@H](CC[C@@]4(C)[C@H]3C[C@H]([N+]3(C)CCCCC3)[C@@H]4OC(C)=O)[C@@]2(C)C[C@@H]1N1CCCCC1`, in [1], the parasite load remaining is 67.6% (inactive) and 50.8% (inactive). Besides, the viability in assay [1] is 76.1% and 73.5%. Further, the fluorescence ratio in assay [4] and in assay [7] was 1 (inactive) throughout. The inhibition in assay [5] is -0.22% (inactive); in [6], 5.91% (inactive). Further, the nuclear beta-catenin stimulation in assay [9] (at 10 µM) was -1.4% (inactive); in assay [9] (stimulation, at 2 µM) it was -1.2%. For the same molecule, the insulin secretion stimulation in assay [10] is 0.6% (inactive). Moreover, the viability decrease in [11] was -4.1% (inactive). For the same molecule, the tube area decrease in assay [12] was 4.6% (inactive). The GLP1 secretion stimulation in assay [13] is 13.2% (inactive). Also, the inhibition of viability in assay [14] was 3.2% (inactive). In addition, the results for the viability decrease (inhibition) in assay [15] and in [16] were -6.9% (inactive) and -7.1% (inactive), respectively.
